# Results: PubChem BioAssay AID1347423 (Functional Genomics Laboratory (NCATS/FGL), 2020)
# Screen size: about 52,000 sequences; about 210 (0.4%) were called active. This is one part of a sample in which actives are shown more often than they occur. Unmarked numbers belong to inactive results.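 Rule for the calls: active = gene whose silencing raises cell survival under the drug, median off-target-corrected z-score across its silencing RNAs 2 or more; inactive = the rest.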
# Assay: Resistance to Poly (ADP-Ribose) Polymerase inhibitor: Gene Identification via Genome-wide siRNA Screen
# Conditions: mouse BRCA2 R2336H ES cells, olaparib, CellTiter-Glo viability; stronger effect = higher value
# Method in brief: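 Mouse BRCA2 R2336H ES cells were reverse-transfected with siRNA (20 nM final), treated at 48 h with 500 nM olaparib, and read by CellTiter-Glo after 72 h. Scores: MAD-based z per siRNA, median per gene, seed off-target correction.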
row,Sequence,z-score
1,CCAGAUUGGUGAUGGUAGUTT against LOC432637,0.502
2,GGACAAGUUUCAGUGACCCTT against Zdhhc9,-0.268
3,CCUAGAUUGAAAAUUGUCATT against 1700049G17Rik,-0.329
4,GGAUAAUUCAGACAACAAUTT against Fus,3.47 (active)
5,GGGCCUAUAUAACAUCUUGTT against Usp11,0.581 (active)
6,GCCAUUUACAUUCCCAGGGTT against Gm741,0.238
7,GCUAUUAUUGCAAUGUCAGTT against Trim38,-0.00296
8,GCGAACGAAGCAUAAAUGGTT against Mettl1,-0.126
9,GGAGAACACUUUAAUGCUGTT against 9230106D23Rik,0.667
10,GUUGAGGACUUCUUGCUGGTT against Cmar,-1.03
11,GGACUUGGAAGUAAUUUUCTT against C230071H18Rik,2.75
12,GGAAAGUGUGUUCAUUAGUTT against Pla2g2d,-0.775
13,GCAUGAUUUAGAUCGAGUATT against Uqcrfs1,-1.17
14,GGACCAGGUUCACUUCCCUTT against Ovol1,0.343
15,GCUGAAAUCAGAAGCUAACTT against Casc3,0.845
16,GGUCUAUACCAUCCUAUUGTT against Faim2,-1.24
17,UAGCCAUCGCUCUUUCUUATT against Olfr594,-0.973
18,GCUACUAUUGUGUUCUGAATT against Drd1a,-0.386
19,GGAAGUCCGUUUUUAAGAATT against 4732429I09Rik,-0.792
20,GGAAGAAAGCCAUUUGCUUTT against 4632412I24Rik,0.766
21,GGUGUCUGUCAUGACCAUGTT against Tie1,2.02
22,GGAGAGUACUAAAUUUAAGTT against 4833418A01Rik,0.0243
23,GGAAGGAAGAGAAAAACAATT against D11Ertd730e,-1.34
24,GUUUUCUUGAGACAGUUAATT against 1810008A14Rik,-0.106
25,CGGACAGAUACAAUAGCUATT against BC057627,3.74 (active)
26,GGAUACAUUAAUUGUUUGGTT against AW011752,0.68

row,Sequence,z-score
1,GGACUUUUGGAUAACUUAGTT against 1200008A14Rik,-0.788
2,GGCCAAAUUCUUCAGCAGATT against Rpl27a,-2.82
3,CCCUUGUGAUGUGGUGAAGTT against Slc25a22,-1.58
4,GGAUCCCACACUUUUCUGATT against Rxra,1.02
5,GGGUUUUUUUUUUCCUUCCTT against Hsd17b1,1.88 (active)
6,CGAAAAUCAAGGGAGCUCATT against Rnf19,-0.128
7,CCAUUGCCAACAACUAGAUTT against Ela3b,2.87 (active)
8,GACAUUUGUAUGCAGUCAUTT against V1ri9,0.237
9,UUCUGUGCAUCCUGUCCUATT against Kcnk15,-0.484 (active)
10,GGCACAUGCCCUUUUCUACTT against Cog1,0.266
11,GAUCUUAUAUGUUGGUGGUTT against V1rc2,-0.413
12,GCACUUGGGUAAAAAACUCTT against Bcorl1,0.555
13,GGUCAUGGAAGAAGCAAAGTT against 5730555F13Rik,2.7
14,GCAGGUGCCAACAUUAUUGTT against 0610039C21Rik,1.5
15,GCAGGUUAAGUAGCUGACATT against Dnclic2,-1.28
16,CCAAGUAUUUCACAAACCGTT against Slc29a1,1.5
17,GGAUCUCUGUUUCUCAAAATT against Slc19a3,0.771
18,GCUGUAUUGAAGGUCCCUUTT against Olfr744,-2.34
19,GCAAAACCUACUGCGUGGATT against 2410195B05Rik,0.682
20,GCUUUACUUCUUCCUCAUUTT against Olfr924,-0.698
21,GGAACAGUCUGAAAUACACTT against Usp18,0.039 (active)
22,GCUACAAGCGAUAUAUUCCTT against Jak1,2.92 (active)
23,GGAAGAACUUUAAAAAUGCTT against Mic2l1,0.477
24,GGCAUCUUCAAAUGACAUATT against Cic,2.45 (active)
25,CCUAAAUUCGGUUUGAAUCTT against Fath,2.74 (active)
26,GGACAAGUUGUUGGACUACTT against Smarca3,1.04 (active)

row,Sequence,z-score
1,GCCGAAUCCGAACAAAACCTT against Tat,1.35 (active)
2,GCUAUAUCUAAAGCUAUUCTT against Sgpp1,0.574 (active)
3,GGAAAGUUGUAUUUGAUGUTT against Nudt7,0.299
4,GGGUAACAGUGGUGAACCUTT against Col1a1,-1.52
5,GGCAUUUUUCUUCUCCAAATT against Clns1a,-0.934
6,CCUGCACAGGAUAAUUAUGTT against Zfp426,1.21
7,GGUUGCAUCACAGCGUAUATT against Plekhe1,0.0124
8,GCCAGAAACUAAUGAGAUCTT against 1110001E17Rik,1.17 (active)
9,GGUGUUCCUGUCUUUCAUGTT against Chordc1,-1.35
10,GGACUUGUGGCUGAAAACCTT against Slc22a7,0.176
11,GGUGUGACACCUAAGAUGATT against AW212607,1.39
12,GGGCACAACUUCAACAGCUTT against Cklfsf8,1.53
13,GCAAUGUCGCCAAACGUAATT against Zfpn1a1,-0.213
14,GGACUGAGGAAGAAUUUAATT against Grp58,-0.954
15,GGUCUUCUACAACUCGGAATT against Sgpp1,-0.0398 (active)
16,CCCACUCCAAACAUCUAAATT against Gadd45b,0.111
17,CCCACUAAGAAACAAUCUATT against Gp1ba,0.484
18,GGUACAGGAAAAAAGAAGATT against Msl31,-0.435
19,GGCUGCCUCGAAAUUACAATT against Lamb3,-1.79
20,GAACCUUUUCCGUUUCGAGTT against Cebpb,0.245
21,GCCCAUAACAAAACAUCUATT against Mcpt5,1.1
22,CCACAAAGAAUGCAUUACUTT against BC022146,-1.42
23,GGAGGAAAGAAUGUGUAAATT against Birc3,-0.544
24,CGAAGGACAAAAUAUCAGCTT against 4930517G15Rik,-0.16
25,GGGUGCUUAAUAAACAUAATT against Slc22a8,1.12
26,GGUUGGCCAUAUAAAGAGATT against Smarca3,0.771 (active)

row,Sequence,z-score
1,CCUGUUUACAAGGAAUUGATT against Itgb1,0.411
2,GGGAGAGGCACAAAGCAUATT against Ubxd3,1.27
3,GGAACCAAUAAAUCUGUGCTT against Rfxank,0.27
4,GCUAAAAGGUAAGUACUUCTT against AB041803,0.00857
5,GGGUUUAAUCAUGAUAGAATT against E130014J05Rik,3.95 (active)
6,GGAAGUGUUUGAUGUCUUATT against Stk4,-1.1
7,GGUCCCAUUCAGUGUGUGUTT against Cdk10,-0.19
8,GGACGGACAUUUAUGACCCTT against Cpsf3,-0.072
9,GGGAUCCGAAUUCUGACCATT against 2010305C02Rik,1.23
10,GGUUCUGAAGAUGGAGGUUTT against Ttbk1,-1.25
11,GGGUUUUGUGUAAAAGGUUTT against Olfr584,1.72 (active)
12,GGAAAGUGUCACCAAGUUCTT against B230359F08Rik,-0.0496
13,GCACCAUGUCAGGAAGUGUTT against B230315M08Rik,3.45 (active)
14,CCCUGUACACACCUAAAAATT against D10Ertd438e,1.39
15,CCCAGAGGUUCCCGUCAAUTT against Hmgb3,1.9 (active)
16,GGCCAGCAGACUAUUUAUUTT against 1110021N07Rik,-1.57
17,GGAGAAACUUCAACUCUUATT against Resp18,0.73
18,GCUGAAAAUACAAUCUCUGTT against Capn3,2.18
19,GGAGAAGGAGGUGAUAAUGTT against Sart1,0.088
20,GGUUUUCUUAAAAUAGGAGTT against Tat,3.69 (active)
21,GCUACUCAUGCUAGAUGACTT against Gba,1.64
22,GGAGUGAUUAACCUAACUCTT against Crip3,-0.183 (active)
23,GGUUGUUUAAACUCAGUUUTT against Slco4c1,-1.83
24,GCUUAACCGUUUUUUCAAATT against Tgif,0.555
25,GGAACAUUACCAUCAAGCUTT against Eif2s3x,-2.52
26,GCCUCAUUGAAAGGAUCCATT against GnT-IX,-0.888
